An excerpt weighted towards active compounds, which were near 5.5% of everything screened.
ELG1 repair inh – inhibitors of ELG1-dependent DNA repair in HEK293T cells; HEK293T ELG1-luciferase reporter, luminescence, 16 h; DNA damage induced by 5-fluorouridine; Potency, µM (series often up to 46.1 µM), most hits filed as inhibitors; 2.3% of 330,000 active; AID 504467; also: nearly all actives have a fitted effect of over 55% in size
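Step one: seed 2,000 cells per well. Step two: pin-transfer compound or DMSO alongside 5-fluorouridine. Step three: incubate 16 hr, 37 °C, 5% CO2. Step four: add ONE-Glo, wait 30 min, read luminescence.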
Giardia kill – Giardia lamblia killing; Giardia lamblia trophozoite viability; activity change, % at 7.66 µM, hits read low; 0.15% of 340,000 active; in the data active = activity change below about -80%; inconclusive = between about -30% and that limit;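 also: parasites exposed to compound for two days anaerobically before the ATP read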
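Killing of trophozoites was scored by loss of ATP luminescence after a 48 hrs anaerobic exposure to compounds at 37 deg C, using 100 cells per well.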
FBPA coupling cs – coupling enzyme interference in Giardia aldolase counter-screen | coupling enzyme system counterscreen, AmpLite Red fluorescence | activity change, negative = inhibition, % at 58.2 µM, hits read low | 0.67% of 290,000 active; in the data active = activity change below about -30%
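First, compound is pin-transferred into glyceraldehyde-3-phosphate coupling-enzyme reagent at 57.5 uM final and held 10 min at RT. Next, substrate, coupling system and AmpLite Red are added. After 20 min RT, fluorescence (525/598 nm) is read.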
Sfp inh – blocks B. subtilis Sfp PPTase activity | 3.5% of 310,000 active | Potency, µM, hits mostly inhibitors | Biochemical Sfp PPTase activity, qHTS | AID 1490 | Q9F4F7;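 also: the enzyme is Sfp with the accession as filed and its product quenches rhodamine fluorescence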
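Step 1, compound plus 15 nM Sfp-PPTase, 15 min, room temperature. Step 2, add rhodamine-CoA (5 uM) and BHQ-2-YbbR (12.5 uM). Step 3, read 525/598 nm fluorescence at 0 and 30 min.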
Each line names hits and unclear results; the compound was inactive in the other large screens; ! = a repeat was not active. Unless noted, calls follow the shape of the dose curve; as a rule, active = well fitted curve in the direction sought with a large enough effect; inconclusive = small, poorly fitted or top-dose-only effect, or another doubt; inactive = no such curve, though single readings can be large; an effect the other way counts as inactive or inconclusive.

CCOC(=O)/C(C#N)=C\c1cn(C)c2ccccc12	ELG1 repair inh 5.8µM
CN(CC(O)CON=C1c2ccccc2-c2ccccc21)S(=O)(=O)c1ccc(Br)cc1 (configuration not stated)	ELG1 repair inh 20.6µM
O=C(c1cccc(Cl)c1)N(Cc1ccco1)C1CCS(=O)(=O)C1 (configuration not stated)	none
CCOC(=O)Cn1c(=NC(=O)CC)sc2c(C)cc(C)cc21	ELG1 repair inh inconclusive
O=C(c1ccccc1)c1c[nH]cc1-c1ccccc1	none
N/N=C(\Cc1cscn1)c1ccc(O)cc1O	ELG1 repair inh 23µM
O=S(=O)(Nc1cccc2cccnc12)c1ccc(Br)cc1	none (no result: ELG1 repair inh, Giardia kill)
Cc1oc(-c2ccc(Cl)cc2)nc1CN1CCCC(C(=O)NCc2cccnc2)C1 (configuration not stated)	ELG1 repair inh 6.5µM
Oc1ccc(/C=N/Nc2ccc(Cl)nn2)cc1O	ELG1 repair inh inconclusive, Sfp inh 79µM
NCCNCCN	FBPA coupling cs -44, Sfp inh 3.2µM (no result: ELG1 repair inh, Giardia kill)
c1csc(-c2nc3nc4ccccc4nc3n2Cc2ccc3c(c2)OCO3)c1	ELG1 repair inh inconclusive
CC(C)c1nc2sc3c(c2c(=O)o1)CCCC3	none
CC(C)C(NC(=O)c1ccc(Cl)cc1Cl)C(=O)N1CCC1 (configuration not stated)	none (no result: FBPA coupling cs, Sfp inh)
N=c1n(CC(=O)c2cccs2)c2ccccc2n1Cc1ccccc1	ELG1 repair inh 7.3µM
CN1C(=O)/C(=C/c2cn(CC(=O)N3CCCCC3)c3ccccc23)c2ccccc21	ELG1 repair inh 21µM (no result: Giardia kill)
CCN(CC)C(=O)C1CCN(S(=O)(=O)c2ccc3c(c2)CCCN3C(=O)C2CCC2)CC1	ELG1 repair inh 23.1µM (no result: FBPA coupling cs)
COc1cc2c(cc1OC)C(C)N(S(=O)(=O)c1ccc(Cl)nc1)CC2 (configuration not stated)	none (no result: FBPA coupling cs)
Cc1cccc(NC(=O)NNC(=O)c2ccccn2)c1	none (no result: FBPA coupling cs, Sfp inh)
CC(C)(C)C(=O)Nc1ccccc1N1CCN(c2ccc(F)cc2)CC1	none
Cc1ccc(S(=O)(=O)Cc2ccc(C(=O)N3CCN(c4cc(C)ccc4C)CC3)o2)cc1	none
OCCN1CCN(C(=S)c2ccc(Cl)c(Cl)c2)CC1	FBPA coupling cs -31.5, Sfp inh 3.16µM
Cc1ccccc1NC(=O)c1cc(S(=O)(=O)N2CCOCC2)cn1C	none
CC1CCCN(C(=O)COC(=O)Cc2c(F)cccc2Cl)C1 (configuration not stated)	ELG1 repair inh inconclusive
Oc1ccc(/C=N/N2CCCCC2)c(O)c1O	FBPA coupling cs -53, Sfp inh 7.9µM
CCOC(=O)C1(N(CC)CC)Sc2cc(C)ccc2NC1=O (configuration not stated)	none (no result: FBPA coupling cs)
Cc1cc(C(=O)CSc2nnc(C3CC3)n2C2CC2)c(C)n1C(C)C	ELG1 repair inh inconclusive (no result: FBPA coupling cs, Sfp inh)
CC(C)CNS(=O)(=O)c1ccc(CCC(=O)N2CCN(Cc3ccc4c(c3)OCO4)CC2)cc1	ELG1 repair inh 9.2µM
CCCCN(CC)c1nc(N)c(C#N)c(CC#N)c1C#N	ELG1 repair inh inconclusive, FBPA coupling cs -35
Cc1ccc(C(=O)/C=C/c2cn(CN3CCN(C)CC3)c3ccccc23)cc1	ELG1 repair inh inconclusive, Sfp inh inconclusive
Cc1ccc(-c2cc(C(=O)OCC(=O)N(C)C3CCS(=O)(=O)C3)c3ccccc3n2)c(C)c1 (configuration not stated)	none
CCN(C(=O)COC(=O)c1cc(-c2ccc(C)o2)nc2ccccc12)C1CCS(=O)(=O)C1 (configuration not stated)	Sfp inh 20µM
O=C(C1COc2ccccc2O1)N1CCN(c2nc3c(F)cc(F)cc3s2)CC1 (configuration not stated)	none (no result: FBPA coupling cs, Sfp inh)
Cc1ccccc1-c1nn2c(-c3ccccc3)nnc2s1	ELG1 repair inh inconclusive, Sfp inh 56µM
COC1=C(Nc2ccc(O)cc2)C(=O)c2ccccc2C1=O	FBPA coupling cs -33, Sfp inh inconclusive
COc1ccc2c(c1)c(CC(=O)Nc1cc(C)ccc1C)c(C)n2C(=O)c1ccc(Cl)cc1	ELG1 repair inh inconclusive
COC(=O)CC1C(=O)NCCN1C(=O)c1ccc([N+](=O)[O-])cc1 (configuration not stated)	none
COCCn1c(SCC(=O)Nc2cc(C)on2)nc2cc(Cl)ccc2c1=O	none (no result: FBPA coupling cs, Sfp inh)
Cc1ccc(O)c(-c2cc(C(=O)Nc3ccc(S(=O)(=O)N4CC(C)OC(C)C4)cc3)[nH]n2)c1 (configuration not stated)	ELG1 repair inh 8.2µM
COc1ccc(/C=N/Nc2cc(N3CCCC3)nc(N3CCCC3)n2)cc1	ELG1 repair inh inconclusive, FBPA coupling cs -40, Sfp inh 50µM
O=C(N/N=C1/C(=O)c2cccc3cccc1c23)c1ccc(Cl)cc1	ELG1 repair inh inconclusive, Sfp inh 44.7µM
O=C(CN1CCN(c2cccc(Cl)c2)CC1)Nc1ccc([N+](=O)[O-])cc1C(=O)Nc1ccccc1F	ELG1 repair inh 15µM
C[C@H](NC(=O)c1nc[nH]c1C(=O)N[C@@H](CCCCNC(=O)OC(C)(C)C)C(=O)OC(C)(C)C)C(=O)OC(C)(C)C	ELG1 repair inh inconclusive
CC(Nc1cccc([N+](=O)[O-])c1)C(=O)Nc1ccc(S(=O)(=O)N2CCCC2)cc1 (configuration not stated)	ELG1 repair inh inconclusive (no result: FBPA coupling cs, Sfp inh)
Cc1cc(=O)[nH]c(-n2ncc(C#N)c2N)n1	Sfp inh 56µM
COc1ccc(C2C(C#N)=C(N)Oc3cc4c(cc32)OCO4)cc1 (configuration not stated)	ELG1 repair inh inconclusive
COc1ccc(CN2CCC(N(CCc3ccccc3)Cc3ccccc3)CC2)c(OC)c1	ELG1 repair inh 21µM, Sfp inh 40µM
CCCc1ccc(Oc2cc(NN3CCCCC3)c([N+](=O)[O-])cc2[N+](=O)[O-])cc1	none
COC(=O)c1ccc(C(/C=C/[C@@H](C)C(=O)NCc2ccccc2)NC(=O)OCc2ccccc2)cc1 (some centres not stated)	none (no result: ELG1 repair inh, Giardia kill)
O=C(Nc1cc([N+](=O)[O-])ccc1F)C1CCN(S(=O)(=O)c2cccs2)CC1	none (no result: FBPA coupling cs, Sfp inh)
CCn1c(SCC(=O)Nc2ccc(NC(C)=O)cc2)nc2c1c(=O)n(C)c(=O)n2C	none
Cn1cc(C(=O)c2ccc(Cl)cc2Cl)cc1C(=O)N/N=C(\N)COc1ccc(Cl)cc1	ELG1 repair inh 18µM
O=S1(=O)c2ccccc2N=NN1Cc1ccc(Cl)cc1	Sfp inh 50µM
Cc1ccc(/C=N/n2c(COc3ccccc3)n[nH]c2=S)o1	Sfp inh 45µM
Cc1ccc(C)c2[nH]c(=O)c(CN(Cc3ccco3)C(=O)Nc3ccccc3)cc12	ELG1 repair inh 5.2µM
S=c1nc[nH]c2nc[nH]c12	Sfp inh 40µM!
S=C(Nc1ccc2cn[nH]c2c1)Nc1ccc(Cl)cc1Cl	Sfp inh 16µM
